Only a sample is shown.
aSyn 5UTR act – Activators via SNCA 5'UTR binding, MLPCN; 300,000 compounds, 7.1% hits; AID 1814; alpha-synuclein 5'UTR reporter, activators screen; activity score, % (tested at 7.5 µM), hits read low; in the data active = activity score below about -60%
Of the large screens only hits and unclear results are named; the others gave an inactive call.

Cc1ccc(C2CCN(C(=O)Nc3ccccc3)C2)cc1 (centres undefined)	aSyn 5UTR act -151
C/C(=N\OC(=O)NC(C)C)c1sc(-c2ccccc2)nc1C	aSyn 5UTR act -141
COc1ccc(C2=NOC(COc3ccc4c(C)cc(=O)oc4c3)C2)c(OC)c1 (centres undefined)	none
CC(NC(=O)COC(=O)c1ccc2c(c1)S(=O)(=O)N=C1CCCCCN12)C12CC3CC(CC(C3)C1)C2 (centres undefined)	none
Cc1nc(Cl)sc1C(=O)Nc1ccccc1	aSyn 5UTR act -66.6
CC1(C)CCc2cc(-c3ccn(S(=O)(=O)c4ccccc4Cl)n3)ccc2O1	aSyn 5UTR act -84.0
CC(=O)c1sc(NCc2ccc(C)cc2)nc1C	aSyn 5UTR act -168
O=C(Nc1cccc2c1CCCC2)c1cc([N+](=O)[O-])ccc1Cl	aSyn 5UTR act -79
O=C(O)CC1=C(Nc2ccccc2)C(=O)N(c2ccccc2)C1c1ccc(Br)cc1 (centres undefined)	aSyn 5UTR act -104.5
CCNC(=O)COc1ccc(-c2ccccc2)cc1	aSyn 5UTR act -115.8
Cc1cc(OCC(=O)NC(C)(C)C)ccc1Cl	aSyn 5UTR act -93.4
COCCNC(=O)c1ccc2c3n(nc2c1)-c1ccc(C)cc1CO3	aSyn 5UTR act -151
N/C(=N\N=C\c1cccc([N+](=O)[O-])c1)c1nonc1N	aSyn 5UTR act -150
Cc1ccc(C2=NN(S(C)(=O)=O)C(c3ccc4nccnc4c3)C2)cc1 (centres undefined)	aSyn 5UTR act -127
CC(C)CCNC(=O)C(=O)Nc1ccccc1	aSyn 5UTR act -155.2
Cc1ccc(C(=O)c2oc3ccccc3c2N)cc1	aSyn 5UTR act -66.0
CC(C)Oc1ccc(C(=O)Nc2ccc(C(F)(F)F)n(C)c2=O)cc1	aSyn 5UTR act -82.0
Cc1cc(NC(=O)c2nn(C)c(C)c2Br)no1	aSyn 5UTR act -87
O=C(Nc1ccc2c(c1)OCCO2)C(=S)NCc1ccccc1	aSyn 5UTR act -96
CC(Oc1cccc(Cl)c1)C(=O)Nc1ccc([N+](=O)[O-])cn1 (centres undefined)	none
COc1cc(/C=N/n2cnnc2)ccc1OS(=O)(=O)c1ccccc1[N+](=O)[O-]	aSyn 5UTR act -177.8
O=C(N/N=C/c1ccc(Br)cc1)c1ccc(F)cc1	aSyn 5UTR act -78.1
Cc1csc(NC(=O)Nc2cccc(Cl)c2)n1	aSyn 5UTR act -202.7
CC1C(=O)NN=C1C(=O)N/N=C\C(Br)=C\c1ccccc1 (centres undefined)	aSyn 5UTR act -134
COc1ccccc1-c1cc(C(F)(F)F)nc(S(=O)(=O)CCCC(=O)Nc2cc(C)on2)n1	aSyn 5UTR act -65
CCCc1c(C(=O)N/N=C/c2ccc(OCc3ccccc3)c(OC)c2)nnn1-c1nonc1N	aSyn 5UTR act -148
Clc1cccc(/C=N\Nc2nccs2)c1	aSyn 5UTR act -168
CCn1ncc(Br)c1C(=O)Nc1ccc(C(C)C)cc1	aSyn 5UTR act -79.0
CCC(=O)c1ccc(OC(=O)N2CCOCC2)cc1	aSyn 5UTR act -70
COc1cccc(N=c2oc3ccccc3cc2-c2nc3ccccc3[nH]2)c1	aSyn 5UTR act -80
COc1cccc(OCCOc2ccccc2[N+](=O)[O-])c1	aSyn 5UTR act -155
COC(=O)Nc1nc(-c2ccccc2)c(C(=O)c2ccc(Cl)cc2)s1	none
NNC(=O)c1cc2sccc2s1	aSyn 5UTR act -80
CCOC(=O)Nc1cc(Br)c2c(c1)OCCO2	aSyn 5UTR act -68
Cc1ccc(NC(=O)C2CCCN(c3ncccn3)C2)cc1F (centres undefined)	aSyn 5UTR act -268.8
CCOC(=O)N/N=C/c1cn(Cc2ccc(Cl)cc2)c2ccccc12	none
CCCCc1ccc(Nc2ncccc2C#N)cc1	aSyn 5UTR act -86.6
Oc1ccccc1C1=Nc2ncnn2C(c2ccccc2)C1 (centres undefined)	aSyn 5UTR act -68
Cc1c(Cc2ccc3c(c2)OCO3)sc(NC(=O)c2ccc3ccccc3c2)c1C(N)=O	aSyn 5UTR act -80
O=C(Nc1ccccc1)Nc1cc(OCC(F)(F)F)cc(OCC(F)(F)F)c1	none
COc1cccc(Nc2nc(-c3cccc(N4C(=O)c5ccccc5C4=O)c3)cs2)c1	aSyn 5UTR act -62.0
Cn1c(O)c(N=Nc2ccc(F)cc2)c2ccccc21	aSyn 5UTR act -62.0
O=C(Cc1ccccc1[N+](=O)[O-])N1CCc2ccccc2C1	aSyn 5UTR act -103
[O-][n+]1c2ccccc2c2n1CCCN=C2c1ccc(Cl)cc1	aSyn 5UTR act -149
CC(C)c1ccccc1NC(=O)COC(=O)CCN1C(=O)/C(=C\C=C\c2ccccc2)SC1=S	none
O=C(C[n+]1cc(-c2ccc(F)cc2)n2c1CCC2)N1c2ccccc2Sc2ccccc21	aSyn 5UTR act -181
COc1ccccc1-c1noc(-c2ccccc2)n1	aSyn 5UTR act -126.2
Cc1ccc(C(=O)N2C(CC(=O)Nc3ccc(Cl)cc3)C(=O)NC3CCCCC32)cc1 (centres undefined)	aSyn 5UTR act -72
Clc1ccc(C2=Nc3cc(Cl)ccc3OC2)cc1	aSyn 5UTR act -205.7
CNc1nnc(CSc2nc3ccccc3s2)s1	aSyn 5UTR act -87.8
CCS(=O)(=O)N1Cc2ccccc2CC1C(=O)Nc1cccc(C)c1 (centres undefined)	aSyn 5UTR act -102.4
Cc1ccc(O)c(NC(=O)c2noc(C(C)C)c2[N+](=O)[O-])c1	aSyn 5UTR act -86.3
COc1ccc(OCCCn2cc(/C=C3/C(=N)N4C=C(C)SC4=NC3=O)c3ccccc32)cc1	aSyn 5UTR act -70
Cc1ccc(NC(=O)c2ccc3c(=O)n4c(nc3c2)CCCCC4)nc1	aSyn 5UTR act -71.7
Cc1ccccc1/C=N/NC(=O)c1sccc1C	aSyn 5UTR act -176
COC(=O)c1sccc1NC(=O)c1csc(C)c1	aSyn 5UTR act -80.2
CCc1nc2ccc(C(=O)NC3CCC(C)CC3)cc2nc1CC (centres undefined)	aSyn 5UTR act -86
COCCn1c(C)cc(C(=O)COC(=O)c2ccc(Br)o2)c1C	aSyn 5UTR act -100
Cc1ccc(C(=O)Nc2ccc(N3CCCC3)cc2)cc1	aSyn 5UTR act -160.1
c1csc(-c2ccc3ccccc3n2)c1	aSyn 5UTR act -139.6
CC(C)(C)n1ncc2c(=O)n(CC(=O)c3ccccc3)cnc21	aSyn 5UTR act -107
CC(C)C(=O)NNc1nc2ccccc2s1	aSyn 5UTR act -73
O=C(Nc1ccc(C(=O)N2CCCCC2)cc1)Nc1cccc(Cl)c1	aSyn 5UTR act -81.6
O=C(Nc1ccc(-n2cc(Cl)cn2)cc1)c1ccncc1	aSyn 5UTR act -92.2
Cn1c2ccccc2c2ncn(CCC3=CCCCC3)c(=O)c21	aSyn 5UTR act -157.9
CCc1ccc(NC(=O)c2n[nH]c(=O)c3ccccc23)cc1	aSyn 5UTR act -84.0
Cc1cc(-c2nc3ncccc3o2)ccc1N	aSyn 5UTR act -111
CC(C)c1ccc(N(C(=O)c2csnn2)C(C(=O)NC(C)(C)C)c2ccncc2)cc1 (centres undefined)	aSyn 5UTR act -158.4
c1ccc(-c2noc(C3CCCCC3)n2)nc1	aSyn 5UTR act -82
Clc1ccc(-n2ncc3c(N4CCCC4)ncnc32)cc1	none
COc1ccc(S(=O)(=O)N2c3ccc(F)cc3CCC2C)cc1 (centres undefined)	none
Cc1cc(C)c(NN=c2c(=O)c3ccccc3c2=O)c(C)c1	aSyn 5UTR act -125
CC(C)(C)c1ccc(S(=O)(=O)CCc2ccccn2)cc1	aSyn 5UTR act -96
CCOc1ccc(-c2cc(C(=O)NN)[nH]n2)cc1	aSyn 5UTR act -68.6
COc1cc(/C=C/c2nc3ccccc3s2)cc(OC)c1O	aSyn 5UTR act -69
Cc1ccc(CC(=O)O/N=C(\N)c2ccccn2)cc1	aSyn 5UTR act -89
O=c1c2[nH]c3ccc(F)cc3c2ncn1CCC1=CCCCC1	aSyn 5UTR act -120.5
CCCCN1/C(=C/c2ccc3ccccc3[n+]2CC)Sc2ccccc21	none

Assay outcomes (PubChem BioAssay)
